Data on 9 molecules can be found in PubChem BioAssay (EPA / NIEHS).

Active and inactive are the calls of the source. How the source made its calls: active means hit-call score of the fitted dose curve at least 0.9, where 1 is the maximum; inactive means score below 0.9.

Read-out in test [1]: CD69, CD69 (gene 969)
Put plainly: BSK_SAg_CD69: BioMAP Diversity Plus: SAg Assay for CD69 Biomarker Activity (AID 2283089).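 On AC50: cell surface CD69 protein quantified by ELISA with fluorescence detection.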 Conditions: primary human HUVEC with PBMC; actives raise or lower the signal. The method, boiled down: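 Primary human vascular co-culture (umbilical vein endothelium with peripheral blood mononuclear cells) exposed to test chemical for 24 h. CD69 levels quantified by fluorescence ELISA; DMSO served as negative control for bidirectional fitting.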

Read-out in test [2]: Monocyte Chemoattractant Protein-1 (MCP1), CCL2 (gene 6347)
As to the kind of experiment: BSK_SAg_MCP1: BioMAP Diversity Plus: SAg Assay for Monocyte Chemoattractant Protein-1 (MCP1) Biomarker Activity (AID 2283090). Conditions: primary human HUVEC with PBMC; actives raise or lower the signal. The method, boiled down:
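MCP-1 levels in the endothelial–PBMC SAg co-culture were quantified by ELISA at 24 h post-dosing; both increases and decreases versus DMSO scored. Cytotoxicity monitored by SRB total protein in parallel cultures.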

Read-out in test [3]: E-selectin (Homo sapiens) (UniProt P16581)
As to the kind of experiment: BSK_SAg_Eselectin: BioMAP Diversity Plus: SAg Assay for Eselectin Biomarker Activity (AID 2283091). Conditions: primary human HUVEC with PBMC; actives raise or lower the signal. The method, boiled down:
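Human umbilical vein endothelial cells co-cultured with peripheral blood mononuclear cells, SAg system. E-selectin is measured by ELISA 24 h after dosing and fitted bidirectionally against DMSO. Cytotoxicity is checked by SRB staining of parallel cultures.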

Read-out in test [4]: Monokine induced gamma interferon (MIG), CXCL9 (gene 4283)
As to the kind of experiment: BSK_SAg_MIG: BioMAP Diversity Plus: SAg Assay for Monokine induced gamma interferon (MIG) Biomarker Activity (AID 2283092). The following applies: primary human HUVEC with PBMC; actives raise or lower the signal. An outline of the steps: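 Endothelial cells and PBMC were co-cultured, exposed to test chemicals, and sampled 24 h later. MIG was measured by ELISA, and responses were fitted in both directions relative to DMSO.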

The nature of test [5]: BSK_SAg_PBMCCytotoxicity: PBMC Cytotoxicity Assessment in the BioMAP Diversity Plus: SAg Assay (AID 2283093).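 Further: PBMC viability measured as Alamar Blue reduction fluorescence at 546/580 nm; fitted both ways against DMSO so a hit may be loss or gain of signal.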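 On AC50: PBMC superantigen activated with SEB plus TSST-1 one hour after compound addition.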 The following applies: primary human HUVEC with PBMC. An outline of the steps: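 Compound added to 75,000 PBMC/well for 1 h; SEB and TSST-1 then added at 20 ng/mL final each; 90 h incubation; Alamar Blue 6 h; read 546/580 nm ex/em. Activity fitted bidirectionally relative to DMSO baseline.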

Read-out in test [6]: Interleukin-8 (IL8), CXCL8 (gene 3576)
As to the kind of experiment: BSK_SAg_IL8: BioMAP Diversity Plus: SAg Assay for Interleukin-8 (IL8) Biomarker Activity (AID 2283094). Conditions: primary human HUVEC with PBMC; actives raise or lower the signal. An outline of the steps:
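In this co-culture of human umbilical vein endothelium with peripheral blood mononuclear cells, IL-8 is assayed by ELISA at 24 h. DMSO serves as baseline for bidirectional curve fitting.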

Test [7] is described as follows: BSK_SAg_Proliferation: Cell Proliferation Assessment in the BioMAP Diversity Plus: SAg Assay (AID 2283095).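 Further: relative cell number as total protein by SRB absorbance in sub-confluent culture.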 Conditions: primary human HUVEC with PBMC. The method, boiled down: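 Readout is SRB-stained protein (560 nm) in a primary human HUVEC and PBMC co-culture; sub-confluent cultures are read at 96 h. Activity is fitted bidirectionally using DMSO as baseline.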

The nature of test [8]: BSK_SAg_SRB: Viability Assessment in the BioMAP Diversity Plus: SAg Assay (AID 2283096).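 Further: cells read one day after compound addition; hits may be either gain or loss of signal compared with DMSO.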 The following applies: primary human HUVEC with PBMC. The method, boiled down:
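Total protein by sulforhodamine B staining, 24 h after dosing, in HUVEC–PBMC co-culture; DMSO-referenced bidirectional fitting.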

E-selectin (Homo sapiens), sequence (P16581 whole entry, looked up): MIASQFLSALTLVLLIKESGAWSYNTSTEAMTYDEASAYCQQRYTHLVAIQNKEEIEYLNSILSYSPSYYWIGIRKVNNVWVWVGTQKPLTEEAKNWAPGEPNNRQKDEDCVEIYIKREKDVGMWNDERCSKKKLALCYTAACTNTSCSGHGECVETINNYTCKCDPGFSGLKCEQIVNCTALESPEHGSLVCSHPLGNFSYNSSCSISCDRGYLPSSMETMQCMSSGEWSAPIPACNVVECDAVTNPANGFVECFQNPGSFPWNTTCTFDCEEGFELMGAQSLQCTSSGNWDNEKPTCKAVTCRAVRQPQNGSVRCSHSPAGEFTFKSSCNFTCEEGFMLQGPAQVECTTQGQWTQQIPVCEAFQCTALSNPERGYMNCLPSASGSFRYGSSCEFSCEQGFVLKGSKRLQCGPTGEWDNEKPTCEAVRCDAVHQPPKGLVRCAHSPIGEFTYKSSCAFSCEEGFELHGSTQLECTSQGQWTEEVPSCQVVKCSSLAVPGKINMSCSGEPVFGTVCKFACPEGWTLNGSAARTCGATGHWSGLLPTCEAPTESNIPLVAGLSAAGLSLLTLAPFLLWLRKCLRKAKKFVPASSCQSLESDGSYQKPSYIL

Turning to `C=C[Si](OC(C)=O)(OC(C)=O)OC(C)=O`, the outcome in test [1], in test [2], in test [3], in test [4], in test [5] and in test [6] was inactive. For the same molecule, the outcome in test [7] and in test [8] was inactive.

Turning to `C#CC1(O)CC[C@H]2[C@@H]3CCC4=CCCC[C@@H]4[C@H]3CC[C@@]21C` (stereo partly specified), the AC50 (as a rule, the concentration at which the activity in the assay is half-maximal) in test [1] was 29.7 µM (active); in test [2], 31.8 µM (active); in test [3], 35.9 µM (active); in test [4], 31.8 µM (active); in test [5], 20 µM (active); in test [6], 20 µM (active). Further, the values for the concentration at half-maximal activity (AC50) in test [7] and in test [8] were 12.3 µM (active) and 28 µM (active), respectively.

Consider `CCCCC/C=C\C/C=C\CCCCCCCC(=O)OC`, for which the result in test [2] and in test [8] was inactive. The AC50 in test [3] is 30.9 µM (active); in test [4], 31.4 µM (active); in test [5], 23.2 µM (active); in test [6] it was 27.8 µM (active); in test [7], 13.1 µM (active).

Consider `C=CC=CC=CCCCCC`, for which the result in test [1], in test [2], in test [3], in test [4], in test [5] and in test [6] was inactive. The outcome in test [8] was inactive. Besides, the AC50 in test [7] was 6.71 µM (active).

Consider `CCCCCCCCc1ccc(Nc2ccc(CCCCCCCC)cc2)cc1`, for which the outcome in test [1], in test [2], in test [4], in test [5], in test [6] and in test [7] was inactive. In addition, the outcome in test [8] was inactive. In test [3], the AC50 is 0.0731 µM (active).

As to `CCCCC(CC)COCC1CO1` (stereo unspecified), the outcome in test [1], in test [2], in test [3], in test [4], in test [5] and in test [6] was inactive. Also, the result in test [7] and in test [8] was inactive.

Regarding `C/C=C\C/C=C/CCCCCCCCOC(C)=O`, the AC50 in test [1] was 20 µM (active); in test [3], 29.5 µM (active); in test [5], 24.3 µM (active); in test [7] it was 26.7 µM (active). Besides, the outcome in test [2], in test [4], in test [6] and in test [8] was inactive.

Regarding `COc1ccc2nc(N)sc2c1`, the outcome in test [1], in test [2], in test [3], in test [4], in test [5] and in test [6] was inactive. In addition, the outcome in test [7] and in test [8] was inactive.

Take `S=C(NC1CCCCC1)NC1CCCCC1`: the result in test [1], in test [2], in test [3], in test [4], in test [5] and in test [6] was inactive. For the same molecule, the outcome in test [7] and in test [8] was inactive.
